Only some compounds are listed: those with a hit (about 7.3% of all), similar ones and a draw of the others.
NPC1 prom act: activates the NPC1 promoter. Huh7 NPC1 promoter luciferase reporter, 24 h. Potency, µM (top dose mostly 9.22 µM), without a hit: at the top dose activation, usual class: activators. actives 2.4% (n = 320,000); note: % of control where 0% means no effect; nearly all actives have a fitted effect of over 60% in size
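Luminescence read-out of NPC1 promoter-driven luciferase in stably transfected Huh7 cells; compounds delivered in DMSO and left 24 h at 37C, 5% CO2, qHTS titration format.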
Rab9 promoter act: activators of Rab9 promoter; AID 485297; actives 2.8% (n = 320,000); Potency, µM (top dose mostly 9.22 µM), inactives show top-dose activation, negative = inhibition, actives largely listed as activators; Huh7 Rab9 promoter-luciferase reporter, luminescence, 24 h; note: % of control where 0% means no effect; nearly all actives have a fitted effect of over 60% in size
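Rab9 promoter-driven luciferase in stably transfected Huh7 cells; 1500 cells/well rested 2 h, exposed to compound in DMSO for 24 h at 37 °C, 5% CO2. Luminescence read 10 min after adding luciferase reagent at ambient temperature.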
p53 reactivator: re-activators of mutant p53. H1299 p53-A138V BP100-luciferase reporter, luminescence, 24 h. Potency, µM (doses to about 92.2 µM), for inactives: at the highest dose activity change, positive = activation, most hits filed as activators. actives 0.063% (n = 320,000). AID 504706; note: % of control where 0% means no effect; nearly all actives have a fitted effect of over 45% in size
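H1299 (p53-null), stable ts p53-A138V + BP100-Luc; 1000 cells/well, Opti-MEM/10% FBS; cpd 4 pt, 1:5; 24 h, 37 deg C, 5% CO2; detection reagent 10 min RT; luminescence.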
ELG1 genotoxic: inducers of genotoxicity in HEK293T ELG1-luciferase cells | HEK293T ELG1-luciferase reporter, luminescence, 16 h | Potency, µM (series often up to 46 µM), for the others: at the top dose activity change, positive = activation, hits mostly activators | actives 1.3% (n = 330,000); note: % of control where 0% means no effect; nearly all actives have a fitted effect of over 60% in size
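Step 1: seed 2,000 HEK293T ELG1-luciferase cells per well. Step 2: add compound or DMSO, incubate 16 hr at 37 °C. Step 3: ONE-Glo, 30 min at room temperature, read luminescence.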
SMN2 splice enh: enhancers of SMN2 splice variant expression; actives 2.8% (n = 210,000); AID 1458; HEK293 SMN2-luciferase splicing reporter, luminescence, 30-36 h; Potency, µM (series often up to 46.1 µM), without a hit: at the highest dose activity change, positive = activation, most hits filed as activators; note: % of control where 0% means no effect; nearly all actives have a fitted effect of over 55% in size
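qHTS luciferase splicing reporter: luminescence rises when SMN2 exon 7 is included in transfected HEK293 cells. Compound exposure lasted 30-36 h at 37C, with 4.5 mM final sodium butyrate as control, followed by a ONE-Glo read.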
FLuc counter: inhibits or activates purified firefly luciferase, miR-21 counter-screen; P08659; purified FLuc, Km substrates, luminescence inhibition; Potency, µM (series often up to 57.5 µM), without a hit: top-dose activity change, negative = inhibition, actives largely listed as inhibitors; actives 6.9% (n = 360,000); AID 588342;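 note: plate controls were vehicle for no effect and reference inhibitor for full effect; nearly all actives have a fitted effect of over 55% in size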
Target sequence (P08659 whole entry, looked up): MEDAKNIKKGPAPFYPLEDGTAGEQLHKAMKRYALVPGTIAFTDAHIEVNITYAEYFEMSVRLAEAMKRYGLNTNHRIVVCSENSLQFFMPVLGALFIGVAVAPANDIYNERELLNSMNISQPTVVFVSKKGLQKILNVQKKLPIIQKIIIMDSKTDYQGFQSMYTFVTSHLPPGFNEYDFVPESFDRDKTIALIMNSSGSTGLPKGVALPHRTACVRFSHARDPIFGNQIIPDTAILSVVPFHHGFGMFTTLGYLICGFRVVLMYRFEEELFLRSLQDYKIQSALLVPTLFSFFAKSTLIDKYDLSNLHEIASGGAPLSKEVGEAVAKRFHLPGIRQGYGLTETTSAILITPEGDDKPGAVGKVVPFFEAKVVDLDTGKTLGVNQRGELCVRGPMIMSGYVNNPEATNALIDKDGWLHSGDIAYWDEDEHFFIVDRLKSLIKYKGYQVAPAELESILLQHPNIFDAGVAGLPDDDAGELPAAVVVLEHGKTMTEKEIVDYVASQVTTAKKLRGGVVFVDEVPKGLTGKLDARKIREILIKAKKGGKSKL
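Purified P. pyralis luciferase (10nM final) with 10uM D-luciferin and 10uM ATP (Km levels) in 50mM Tris acetate pH 7.5, 10mM Mg acetate, 0.01% Tween-20, 0.05% BSA; qHTS 6-point titration, ~60 µM downward; luminescence read.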
* hit, by the source's call; [ ] = dose if it differs, or a comment. Calls come from the whole dose curve; as a rule, active = well fitted curve in the direction sought with a large enough effect; inconclusive = small, poorly fitted or top-dose-only effect, or another doubt; inactive = no such curve, though single readings can be large; an effect the other way counts as inactive or inconclusive. Potency is the fitted concentration of half-maximal effect.

`O=C(Nc1nnc(-c2ccco2)s1)C1CCCCC1` gave NPC1 prom act 3.55µM*, Rab9 promoter act 3.16µM*, p53 reactivator inconclusive, ELG1 genotoxic 9.5%, SMN2 splice enh -9.2% and FLuc counter inconclusive.
For O=C(CN1CCN(S(=O)(=O)c2ccccc2)CC1)NCCc1ccccc1 the results were NPC1 prom act -1.8%, Rab9 promoter act 2.8%, p53 reactivator -9.9%, ELG1 genotoxic -4.6% and FLuc counter 10.6%.
`Cc1ccsc1/C=N/Nc1ncc(Cl)cc1Cl` gave NPC1 prom act 2.82µM*, Rab9 promoter act inconclusive, p53 reactivator 29.4%, ELG1 genotoxic inconclusive, SMN2 splice enh inconclusive and FLuc counter 2.69µM*.
Screening CC(=O)Nc1ccc(SCC(=O)c2cc(C)n(CC(F)(F)F)c2C)cc1 returned NPC1 prom act 3.16µM*, Rab9 promoter act 2.82µM*, p53 reactivator inconclusive, ELG1 genotoxic inconclusive, SMN2 splice enh -4.6% and FLuc counter -17.5%.
CC(=O)c1cccc(NC(=O)c2ccc(OC3CSC3)cc2)c1 was read as NPC1 prom act 22.0%, Rab9 promoter act 28.9%, p53 reactivator 2.6%, ELG1 genotoxic -10.8%, SMN2 splice enh -41.7% and FLuc counter inconclusive.
For O=C(COC(=O)c1cccc(-n2cnnn2)c1)c1ccc(Br)cc1 the results were NPC1 prom act inconclusive, Rab9 promoter act inconclusive, p53 reactivator inconclusive, ELG1 genotoxic inconclusive and FLuc counter 6.75µM*.
COc1ccc(NC(=O)COc2ccc3c(c2)OCO3)cc1 was read as NPC1 prom act 15.4%, Rab9 promoter act 11.0%, p53 reactivator 10.3%, ELG1 genotoxic -3.1% and FLuc counter inconclusive.
For COc1cc(Cl)ccc1OCc1cc(C(=O)N2CCC(N(C)C)C2)no1 (stereo unspecified) the results were NPC1 prom act 0.5%, Rab9 promoter act -3.1%, p53 reactivator -1.8%, ELG1 genotoxic 4.0% and FLuc counter -17.3%.
`CCOC(=O)c1sc2cccc(F)c2c1S(=O)(=O)N1CCN(c2cccc(Cl)c2)CC1` gave FLuc counter -5.9%.
Screening CCOC(=O)c1sc(NC(=S)NC(=O)c2ccccc2)nc1C returned NPC1 prom act -4.1%, Rab9 promoter act -0.6%, p53 reactivator 26.8%, ELG1 genotoxic inconclusive, SMN2 splice enh inconclusive and FLuc counter inconclusive.
`O=C(COc1ccc2c(c1)OCO2)Nc1nncs1` gave NPC1 prom act 13.6%, Rab9 promoter act 26.5%, p53 reactivator 13.4%, ELG1 genotoxic inconclusive and FLuc counter 9.53µM*.
COc1ccc(N/C=C\C(=O)c2ccc3c(c2)OCO3)cc1 was read as NPC1 prom act 1.78µM*, Rab9 promoter act 3.55µM*, p53 reactivator inconclusive, ELG1 genotoxic inconclusive, SMN2 splice enh inconclusive and FLuc counter 0.269µM*.
Cc1ccc2oc(-c3ccc(NC(=O)CCC(=O)O)cc3)nc2c1 was read as SMN2 splice enh 11.2µM* and FLuc counter 2.39µM*.
O=C(Cc1ccc(Cl)cc1)c1ccc(O)cc1 was read as NPC1 prom act 3.55µM*, Rab9 promoter act 3.55µM*, p53 reactivator inconclusive, ELG1 genotoxic inconclusive and FLuc counter 15.1µM*.
`O=C(Nc1ccccc1)c1ccc(NCC2CCCO2)c([N+](=O)[O-])c1` (stereo unspecified) gave NPC1 prom act inconclusive, Rab9 promoter act inconclusive, p53 reactivator inconclusive, ELG1 genotoxic 13.8%, SMN2 splice enh 17.8µM* and FLuc counter inconclusive.
`CCOC(=O)c1sc(NC(=O)c2cccs2)nc1C` gave NPC1 prom act inconclusive, Rab9 promoter act inconclusive, p53 reactivator 12.3%, ELG1 genotoxic inconclusive, SMN2 splice enh inconclusive and FLuc counter 2.39µM*.
Screening C/C(=N\NC(=O)CNC(=O)c1cccs1)c1ccc(Cl)c(Cl)c1 returned NPC1 prom act -0.7%, Rab9 promoter act -1.2%, p53 reactivator -10.3%, ELG1 genotoxic -0.5% and FLuc counter -1.0%.

High-throughput results: PubChem BioAssay, National Center for Advancing Translational Sciences (NCATS)
